Bioassay records (PubChem)
Cav3 T inh: inhibitors of human Cav3.2 T-type calcium channel | 4% of 100,000 active | AID 449739 | B-score at 10 µM | Cav3.2-expressing cells, Fluo-4 calcium fluorescence FDSS; hits give low values;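 active = single-dose well whose peak fluorescence ratio is a statistical outlier from its plate by either plate-standardised score or position-corrected B-score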
CD11b adhes inh: inhibitors of human CD11b/CD18 binding to fibrinogen; P05107+P11215; K562 CD11b/CD18 adhesion to fibrinogen, ATPlite luminescence; Mn2+ added to activate the integrin; inhibition, % at 10 µM; 0.54% of 93,000 active; AID 1497;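 active = primary inhibition of 50% or more at 10 µM, then 40% or more on retest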
MRP1 act: activators of MRP-1 | H69AR cells + doxorubicin, viability rescue, CellTiter-Glo | 0.61% of 140,000 active | viability increase, % at 10 µM;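 active = viability gain under doxorubicin at or above a set limit, the compound median plus 3 SD, cut at about 4.7% in these data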;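 note: MRP-1 overexpressing cells given doxorubicin 25 µM after compound pretreatment; 18-22 h compound pretreatment then 72 h with doxorubicin before readout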
PTK2B oligo ant: blocks oligomerization of human Pyk2 in cells; Q14289; Q293 cells, Pyk2 FERM NanoBiT luminescence; hits give low values; z-score (the deposit names both 25 µM and 10 µM); 0.83% of 99,000 active; AID 1347419;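 active = Z-score of -3 or lower, scaled per plate to the spread of control and sample wells; inactive = z-score above -3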;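 note: negative z-score means lost luminescence so less FERM oligomerization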
Target sequence (Q14289 whole entry, looked up): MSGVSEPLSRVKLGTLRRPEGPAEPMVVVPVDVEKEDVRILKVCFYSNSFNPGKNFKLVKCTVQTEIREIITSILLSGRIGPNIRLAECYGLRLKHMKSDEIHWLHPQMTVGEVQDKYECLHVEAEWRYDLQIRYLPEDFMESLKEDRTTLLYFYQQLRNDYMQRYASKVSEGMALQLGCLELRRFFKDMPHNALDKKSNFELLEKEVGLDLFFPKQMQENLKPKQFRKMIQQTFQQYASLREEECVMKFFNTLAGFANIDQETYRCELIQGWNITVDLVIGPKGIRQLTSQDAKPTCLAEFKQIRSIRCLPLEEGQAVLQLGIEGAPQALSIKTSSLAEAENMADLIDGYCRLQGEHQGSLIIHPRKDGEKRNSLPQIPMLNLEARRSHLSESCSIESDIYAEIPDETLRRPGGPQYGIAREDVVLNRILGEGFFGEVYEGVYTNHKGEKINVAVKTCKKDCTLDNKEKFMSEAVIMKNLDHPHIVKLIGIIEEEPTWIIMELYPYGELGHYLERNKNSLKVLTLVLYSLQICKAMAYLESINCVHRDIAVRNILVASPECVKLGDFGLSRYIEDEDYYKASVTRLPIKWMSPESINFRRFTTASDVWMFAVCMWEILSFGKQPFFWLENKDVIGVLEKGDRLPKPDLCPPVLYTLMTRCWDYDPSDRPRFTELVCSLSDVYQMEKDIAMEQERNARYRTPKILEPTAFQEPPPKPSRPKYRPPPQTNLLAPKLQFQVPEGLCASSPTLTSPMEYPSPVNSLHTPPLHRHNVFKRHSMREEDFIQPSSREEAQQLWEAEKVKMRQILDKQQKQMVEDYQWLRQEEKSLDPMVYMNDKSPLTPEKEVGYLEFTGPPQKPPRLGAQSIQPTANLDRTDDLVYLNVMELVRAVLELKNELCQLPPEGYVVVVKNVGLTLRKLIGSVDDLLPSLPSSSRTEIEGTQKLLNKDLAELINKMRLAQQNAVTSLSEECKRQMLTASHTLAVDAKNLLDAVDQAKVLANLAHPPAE
Mac1 fbg enh: enhancers of human CD11b/CD18 binding to fibrinogen; P05107+P11215; K562 CD11b/CD18 adhesion to fibrinogen, ATPlite luminescence; activation, % at 10 µM; 0.07% of 93,000 active;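 active = 10 µM primary screen giving 50% or more activity, confirmed by 40% or more on retest at that dose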
MRP resist rev: reverses drug resistance mediated by MRP | H69AR cells + 2 uM doxorubicin, CellTiter-Glo, 72 h | AID 602 | 0.04% of 85,000 active | differential viability (reversal), % at 10 µM;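 active = viability drop by adding the cancer drug above about 55%, with treated viability meeting a 40% cutoff, limit read from the data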;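 note: larger differential means the compound sensitizes cells more to doxorubicin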
A number is an active result. Sampled rows, rich in hits. Any-hit rate of the full collection: about 4.1%.

COc1cc(NC(=O)Nc2cccc(C(C)=O)c2)cc(OC)c1OC was read as Cav3 T inh inactive, CD11b adhes inh inactive, MRP1 act inactive, PTK2B oligo ant inactive, Mac1 fbg enh inactive and MRP resist rev inactive.
CCC(=O)Nc1ccc(S(=O)(=O)N2CCc3ccccc3C2)cc1 was read as Cav3 T inh -4.5, CD11b adhes inh inactive, MRP1 act inactive, Mac1 fbg enh inactive and MRP resist rev inactive.
For COc1ccc(N2CCN(c3oc(COc4ccc(Cl)cc4)nc3C#N)CC2)cc1 the results were Cav3 T inh -6.1, CD11b adhes inh inactive, MRP1 act 5.8, PTK2B oligo ant inactive and Mac1 fbg enh inactive.
CCCNC(=O)c1cc(-c2ccc(Br)cc2)on1 was read as CD11b adhes inh inactive, MRP1 act inactive, PTK2B oligo ant inactive, Mac1 fbg enh inactive and MRP resist rev inactive.
S=C(N/N=C/c1ccc(Cl)cc1)N1CCOCC1 was read as MRP1 act 5.7.
Cc1cc2cc(CN(Cc3ccc4c(c3)OCO4)C(=O)c3ccco3)c(=O)[nH]c2cc1C was read as Cav3 T inh -6.3, CD11b adhes inh inactive, MRP1 act inactive, PTK2B oligo ant inactive, Mac1 fbg enh inactive and MRP resist rev inactive.
`CCN(Cc1ccccc1)S(=O)(=O)c1ccc(C(=O)Nc2nnc(-c3ccccc3OC)o2)cc1` gave CD11b adhes inh inactive, MRP1 act inactive, PTK2B oligo ant -3.9, Mac1 fbg enh inactive and MRP resist rev inactive.
Screening CCS(=O)(=O)n1nc(NCc2cccc(OC)c2)nc1NCc1cccc(OC)c1 returned Cav3 T inh -4.2, CD11b adhes inh inactive, MRP1 act inactive, PTK2B oligo ant inactive and Mac1 fbg enh inactive.
`CCC(C)[C@H](NC(=O)OC(C)(C)C)C(=O)N/N=C/C1=Cc2ccccc2OC1` (stereo partly specified) gave Cav3 T inh -5.3, CD11b adhes inh inactive, MRP1 act inactive, PTK2B oligo ant inactive, Mac1 fbg enh inactive and MRP resist rev inactive.
Screening CCCCNc1cc(C)nc(NCc2ccccc2)n1 returned Cav3 T inh inactive, CD11b adhes inh 85.4, MRP1 act inactive, PTK2B oligo ant inactive, Mac1 fbg enh inactive and MRP resist rev inactive.
For COc1ccc2nc(NC(=O)C3CCCN3S(=O)(=O)c3ccc(C)cc3)sc2c1 (stereo unspecified) the results were Cav3 T inh -3.7, CD11b adhes inh inactive, MRP1 act inactive, PTK2B oligo ant inactive, Mac1 fbg enh inactive and MRP resist rev inactive.
Screening COc1ccc(C(=O)c2ccccc2)c2c(O)ccc(C(=O)c3ccccc3)c12 returned Cav3 T inh inactive, CD11b adhes inh 51, MRP1 act inactive, PTK2B oligo ant inactive, Mac1 fbg enh inactive and MRP resist rev inactive.
CCCCCCCOc1ccc(-c2ccc(C#N)cn2)cc1 was read as MRP1 act 5.1.
Screening CCSc1nc2ccccc2n1CCOc1ccccc1 returned Cav3 T inh -3.79, MRP1 act inactive, PTK2B oligo ant inactive and MRP resist rev inactive.
CCOC(=O)C1=C(C)NC(C)=C(C(=O)OCC)C1C(=O)O was read as Cav3 T inh inactive, CD11b adhes inh inactive, MRP1 act inactive, PTK2B oligo ant inactive, Mac1 fbg enh inactive and MRP resist rev inactive.
`N#Cc1c(N)nc(SCc2ccccn2)c(C#N)c1-c1cccs1` gave Cav3 T inh inactive, CD11b adhes inh inactive, MRP1 act inactive, PTK2B oligo ant -3.8, Mac1 fbg enh inactive and MRP resist rev inactive.
For COc1ccc(OC)c(C2=Nn3c(nnc3-c3cc(OC)c(OC)c(OC)c3)SC2)c1 the results were Cav3 T inh inactive, CD11b adhes inh inactive, MRP1 act inactive, PTK2B oligo ant -3.1, Mac1 fbg enh inactive and MRP resist rev inactive.
For CCOC(=O)N1CCN(S(=O)(=O)c2ccc(F)c(C(=O)Nc3ccc(C(C)C)cc3)c2)CC1 the results were MRP1 act inactive and PTK2B oligo ant inactive.
CCc1cc(C(=O)Cc2nc3ccccc3[nH]2)c(O)cc1O was read as Cav3 T inh inactive, CD11b adhes inh inactive, MRP1 act inactive, PTK2B oligo ant inactive, Mac1 fbg enh inactive and MRP resist rev inactive.
For CN(NS(=O)(=O)c1ccccc1)c1nc2ccccc2nc1C(F)(F)F the results were Cav3 T inh -4.19, CD11b adhes inh inactive, MRP1 act inactive, PTK2B oligo ant inactive, Mac1 fbg enh inactive and MRP resist rev inactive.
Screening CCOC(=O)C1=C(C)N=C2SC(C)C(=O)N2C1c1ccc(OC(C)=O)c(OCC)c1 (stereo unspecified) returned CD11b adhes inh inactive, MRP1 act inactive, Mac1 fbg enh inactive and MRP resist rev inactive.
NC(=O)c1ccccc1N/C=C/C(=O)c1ccc(Cl)cc1Cl was read as Cav3 T inh inactive, MRP1 act inactive, PTK2B oligo ant inactive and MRP resist rev inactive.
`CCN(CC)CCNc1nc(-c2ccccc2)c2c(c1C#N)CC(C)(C)OC2` gave Cav3 T inh -3.68, CD11b adhes inh inactive, MRP1 act inactive, PTK2B oligo ant inactive, Mac1 fbg enh inactive and MRP resist rev inactive.
`COc1ccc(N(CC(=O)N2c3ccccc3CC2C)S(=O)(=O)c2c(C)noc2C)cc1` (stereo unspecified) gave Cav3 T inh inactive, CD11b adhes inh inactive, MRP1 act inactive, PTK2B oligo ant inactive, Mac1 fbg enh inactive and MRP resist rev inactive.
For O=C(Cn1c2ccccc2c(=O)c2ccccc21)N/N=C/c1cc([N+](=O)[O-])ccc1N1CCCCC1 the results were CD11b adhes inh inactive, MRP1 act inactive, PTK2B oligo ant inactive and Mac1 fbg enh inactive.
For COC(C(=O)Nc1ccc(S(=O)(=O)Nc2cccc3ccccc23)cc1)c1ccccc1 (stereo unspecified) the results were CD11b adhes inh inactive, MRP1 act inactive and Mac1 fbg enh inactive.
O=C(Nc1ccc(-c2noc(CCc3ccccc3)n2)cc1)c1cccnc1 was read as Cav3 T inh inactive, CD11b adhes inh inactive, MRP1 act inactive, PTK2B oligo ant -3.3, Mac1 fbg enh inactive and MRP resist rev inactive.
For CN1CCN(C(=O)C2=C[C@@H](c3coc4ccccc4c3=O)C[C@@H](OCCCCO)O2)CC1 the results were Cav3 T inh inactive.
`Cc1cc(C(F)(F)F)c2c(=O)[nH]c(=O)n(Cc3ccccc3)c2n1` gave Cav3 T inh inactive, CD11b adhes inh inactive, MRP1 act inactive, PTK2B oligo ant inactive, Mac1 fbg enh inactive and MRP resist rev inactive.
Screening CCN(CC)S(=O)(=O)c1cccc(-c2nnc(SCC(=O)c3cc(C)n(C)c3C)o2)c1 returned Cav3 T inh inactive, CD11b adhes inh inactive, MRP1 act inactive, PTK2B oligo ant inactive, Mac1 fbg enh inactive and MRP resist rev inactive.
For CC(C)=CCc1c(O)cc(O)c2c(=O)c3c(CC=C(C)C)c(O)ccc3oc12 the results were Cav3 T inh inactive.
`CCc1ccc(S(=O)(=O)NCCc2csc(-c3ccccc3)n2)s1` gave Cav3 T inh -4.5, CD11b adhes inh inactive, MRP1 act inactive, PTK2B oligo ant inactive, Mac1 fbg enh inactive and MRP resist rev inactive.
CSc1cccc(NS(=O)(=O)c2ccc(F)cc2)c1 was read as Cav3 T inh -7, CD11b adhes inh inactive, MRP1 act inactive, PTK2B oligo ant inactive, Mac1 fbg enh inactive and MRP resist rev inactive.
CCC(=O)Nc1ccc(C(=O)NNC(=O)COc2cccc(C)c2)cc1 was read as MRP1 act inactive.
